# GPR151 ag – activators of human GPR151; Q8TDV0; PathHunter beta-arrestin GPR151 cells, luminescence; activation, % at 11.2 µM; 650,000 compounds, 1% hits; AID 1508602; in the data active = activation above about 4.9%;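 also: 0% = median of compound wells and 100% = cells with positive control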
# FBW7 act – activators of human E3 ligase FBW7. Q969H0. AID 1259310. normalized activity (activation), % at 26.1 µM. AlphaScreen FBW7–phospho-cyclin E peptide binding, activator screen. 650,000 compounds, 0.13% hits; in the data active = normalized activity above about 1.9%;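 also: purified mutant Fbw7 with reduced substrate affinity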
# Target sequence (Q969H0 whole entry, looked up): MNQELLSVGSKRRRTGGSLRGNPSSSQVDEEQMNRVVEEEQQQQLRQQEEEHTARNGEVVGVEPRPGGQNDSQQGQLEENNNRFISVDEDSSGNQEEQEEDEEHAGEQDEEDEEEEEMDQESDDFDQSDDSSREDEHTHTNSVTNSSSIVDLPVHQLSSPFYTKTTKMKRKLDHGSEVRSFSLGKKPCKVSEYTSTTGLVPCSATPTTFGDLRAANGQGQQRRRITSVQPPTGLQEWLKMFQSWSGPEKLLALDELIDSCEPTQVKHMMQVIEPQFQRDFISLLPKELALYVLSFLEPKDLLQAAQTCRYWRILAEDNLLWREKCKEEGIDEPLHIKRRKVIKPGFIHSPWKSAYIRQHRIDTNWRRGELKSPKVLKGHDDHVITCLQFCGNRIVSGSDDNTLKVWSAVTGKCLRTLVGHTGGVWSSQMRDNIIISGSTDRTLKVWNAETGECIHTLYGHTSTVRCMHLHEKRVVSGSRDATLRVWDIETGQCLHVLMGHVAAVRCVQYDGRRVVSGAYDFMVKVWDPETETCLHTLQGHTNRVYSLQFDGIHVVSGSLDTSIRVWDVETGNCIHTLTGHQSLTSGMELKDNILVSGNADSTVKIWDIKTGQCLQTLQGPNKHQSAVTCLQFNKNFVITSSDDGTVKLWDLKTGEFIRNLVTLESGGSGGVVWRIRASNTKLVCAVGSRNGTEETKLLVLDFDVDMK
# MITF primary – inhibitors of human MITF. O75030. 650,000 compounds, 0.91% hits. AlphaScreen MITF homodimerization, bead proximity signal. inhibition, % at 2.6 µM; in the data active = inhibition above about 50%;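 also: 0% = vehicle wells with protein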
# TEAD-YAP inh – TEAD-YAP interaction inhibition. HEK-TIYL cells, TEAD-Gal4/YAP UAS-luciferase luminescence. inhibition, % at 9.12 µM. 640,000 compounds, 1.4% hits. AID 1259422; in the data active = inhibition above about 32%;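 also: 0% = median of test compound wells and 100% = reference inhibitor wells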
# MITF confirm – confirmation of human MITF inhibitors; shares compounds with MITF primary; inhibition, % at 2.6 µM; 4,700 compounds, 16% hits; AlphaScreen MITF homodimerization, biotin/His-MITF beads;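 active = inhibition above a cutoff derived from the DMSO control wells, cut at about 28% in these data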;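 also: 0% = MITF dimer wells with DMSO only; inhibitors lower the bead chemiluminescence by keeping MITF from dimerizing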
# AlphaScreen DR – counter-screen: compounds optically interfering with AlphaScreen | shares compounds with MITF primary | 480 compounds, 6% hits | AID 1259373 | IC50, µM | AlphaScreen optical interference counterscreen, cell-free; call rule not given here
# AS interf ctr – optically interferes with AlphaScreen signal | shares compounds with MITF primary | LysRS AlphaScreen counterscreen, signal interference, triplicate | inhibition, % at 2.6 µM | 4,700 compounds, 7.6% hits;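 active = inhibition above a cutoff derived from the DMSO control wells, cut at about 30% in these data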
# Active calls of the source: *; . = no result shown. Only some compounds are listed: those with a hit (about 3.5% of all), similar ones and a draw of the others.
SMILES,GPR151 ag,FBW7 act,MITF primary,TEAD-YAP inh,MITF confirm,AS interf ctr,others
Cn1c(NC(=O)c2ccc(Cl)c(Cl)c2)nc2ccccc21,0,0,22,-20,.,.,
CNC(=S)NNC(=O)c1ccc(O)cc1,-1,0,-2,-2,.,.,
C=CCc1ccc(OCCOCCN2CCN(CC)CC2)c(OC)c1,-1,0,65*,-11,14,15,
COc1ccccc1OCC#CCNC1CCCC1,-2,0,55*,-1,3,9,
CN(Cc1ccccc1)C(=O)CSc1nc(NCCc2ccccc2)c2ccccc2n1,-1,1,11,21,.,.,
COC(=O)COc1ccc(S(=O)(=O)Nc2ccc(C(N)=O)cc2)cc1C,-1,0,-8,3,.,.,
Cc1ccc(N=C(NN)c2ccc3ccccc3n2)c(C)c1,2,0,5,0,.,.,
N[C@H](CCc1ccccc1)c1nc2ccc(-c3cn[nH]c3)cc2c(=O)[nH]1,1,-1,17,-4,.,.,
CCOC(=O)CSC1=C(C#N)C(c2ccc(C)cc2)CC(=O)N1 (centres undefined),-1,0,9,1,.,.,
COc1ccccc1COCC(O)CNCCc1ccc(C(F)(F)F)cc1 (centres undefined),3,0,12,5,.,.,
O=C(/C=C/c1ccco1)N1CCN(Cc2nc3ccccc3n2Cc2ccccc2)CC1,0,-1,60*,-22,12,29,
CN(C)CC(=O)Nc1cc(N(C)C)nc2ccccc12,4,0,62*,-1,7,-5,
Cc1cc2c(c(=O)n1CC1CCCO1)C(c1ccccc1)C(C#N)=C(N)O2 (centres undefined),1,0,-9,5,.,.,
CC(O)(CCn1cccn1)c1ccc2c(c1)CN(C(=O)Cc1cscn1)CCO2 (centres undefined),-1,0,12,4,.,.,
c1ccc(CC2(c3ccccc3)CCNC2)cc1 (centres undefined),0,0,56*,-5,-1,-1,
CCCN1C(=O)/C(=c2\sc3nc(-c4ccc(OC)c(OC)c4)nn3c2=O)c2ccccc21,1,0,8,3,.,.,
FC(F)(F)c1ccccc1CN1CCN(C2CCCCCC2)CC1,1,0,78*,8,9,24,
C=CCOc1ccc(/C(O)=C2\C(=O)C(=O)N(CCN(C)C)C2c2ccc(OC)c(OC)c2)c(C)c1 (centres undefined),0,0,-15,4,.,.,
CN(C)CCNC(=O)/C(=C/c1ccc(N(C)C)cc1)NC(=O)c1ccccc1,-1,0,15,-4,.,.,
NC(=O)c1c(NC(=O)c2ccc(N3CCCC3)c([N+](=O)[O-])c2)sc2c1CCCCC2,-1,1,5,8,.,.,
O=C(CNC1CCCCC1)Nc1c2c(nc3c1CCC3)CCCC2,0,0,74*,3,-12,-3,
O=C(c1ccc2c(=O)n(-c3cc(C(F)(F)F)ccc3Cl)c(=S)[nH]c2c1)N1CCc2ccccc2C1,0,0,9,1,.,.,
Cc1n[nH]c(=O)nc1NNc1ccc(C(=O)O)cc1,-2,0,56*,-1,32*,10,AlphaScreen DR=>6.5
COc1ccc([N+](=O)[O-])cc1NC(=O)C1(c2ccc(OC)c(OC)c2)CCCC1,0,0,53*,-8,-14,-7,
FC(F)(F)c1ccccc1CN1CCC(N2CCCC2)CC1,1,0,57*,0,7,13,
SMILES,GPR151 ag,FBW7 act,MITF primary,TEAD-YAP inh,MITF confirm,AS interf ctr,others
Cc1cccc(CNC(=O)C2CC23CCN(C(=O)c2c(-c4ccccc4)noc2C)CC3)n1 (centres undefined),1,0,80*,4,-1,-1,
CC1CCCCC1N1CCN(Cc2ccco2)CC1 (centres undefined),-1,0,69*,5,-3,5,
COc1cc(CN2CCN(Cc3ccc(C(F)(F)F)cc3)CC2)cc2c1OCO2,1,0,61*,-12,3,37*,
Cc1cccc(/C(N)=N/OC(=O)c2ccc(C)c([N+](=O)[O-])c2)c1,-1,0,7,-28,.,.,
CS(=O)(=O)N(CC(=O)Nc1ccc(F)cc1)c1ccc(Oc2ccccc2)cc1,1,1,68*,-22,7,16,
O=C(COc1ccccc1Cl)N/N=C/c1ccc(F)cc1,-1,0,-7,-8,.,.,
O=C1c2cccc3cccc(c23)C(=O)N1CCS(=O)(=O)OCC(F)(F)F,0,0,12,2,.,.,
c1coc(CN2CCN(C3CCCCCC3)CC2)c1,1,0,74*,12,0,5,
COc1ccccc1N1CCN(CC(=O)c2ccc(F)cc2)CC1,1,0,69*,3,5,8,
O=C(/C=C\c1ccccc1)Nc1c2c(nn1-c1cccc(Cl)c1)CSC2,2,0,67*,-3,10,-1,
O=C(O)CC(CCc1ccccc1)CC(=O)O,0,0,61*,18,18,16,
Cc1ccc(S(=O)(=O)c2nc(-c3ccc(Cl)cc3Cl)oc2NCc2ccccc2)cc1,0,0,-5,-4,.,.,
O=C(C1CCN(Cc2ccccc2F)CC1)N1CCc2ccccc2C1,-1,0,49,6,.,.,
Cc1ccc(C)c(NC(=O)CSc2nc3ncnc(N)c3[nH]2)c1,1,0,3,-3,.,.,
CN1CCN(Cc2ccc(-c3ccccc3)cc2)CC1,-1,0,61*,-14,15,6,
Cc1ccc(Cn2nnc3c(=O)[nH]c(C4CCN(C(=O)C(F)(F)F)CC4)nc32)cc1,0,0,75*,1,5,14,
Cc1ccc(C(=O)/C=C/c2ccc(Br)cc2)o1,0,0,8,1,.,.,
COc1cc2ncn3c(=O)n(CC(=O)NC4CCCCC4)nc3c2cc1OC,-1,0,11,0,.,.,
CCN(CCNS(=O)(=O)c1ccc(OC)c2ncccc12)Cc1ccccc1,1,0,4,-7,.,.,
COc1cc(Nc2nc(-c3ccc(C(N)=O)cc3)nc3c2ncn3-c2ccccc2)cc(OC)c1OC,1,0,-8,15,.,.,
CC(=O)Oc1ccc2c(=O)c(Oc3ccccc3)c(C(F)(F)F)oc2c1,0,1,-1,-10,.,.,
O=C(CC(NCc1ccccn1)C(=O)O)Nc1cc(Cl)ccc1Cl (centres undefined),1,0,104*,-6,75*,100*,
Cc1cc(C)c(C(=O)c2ccc(C(=O)Nc3ccccc3C(N)=O)cc2)c(C)c1,0,0,2,-3,.,.,
